Consider 27 molecules from PubChem BioAssay (EPA / NIEHS).

Calls of active or inactive are those of the source. How the source made its calls: active means hit-call score of the fitted dose curve at least 0.9, where 1 is the maximum; inactive means score below 0.9.

The nature of this experiment: ATG_NF_kB_CIS: Attagene CIS-FACTORIAL HepG2 Assay for human Nuclear Factor Kappa B (NF-kB) (AID 2282991). To be noted: HepG2 Attagene cis-factorial NF-kB reporter mRNA; actives raise or lower the signal. Put shortly: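 Measures mRNA induction of an NF-kB-responsive cis-element reporter in HepG2 cells transfected with multiple reporter units, sampled 24 h post-dosing; quantified by fluorescence after RT-PCR and capillary electrophoresis, fitted for activation or inhibition against DMSO.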
With `CCOP(=S)(Oc1ccc([N+](=O)[O-])cc1)c1ccccc1` (configuration not stated), the molecule was classed as inactive.

On to `COP(=O)(O)OC`, for which the result was inactive.

For the molecule `N#Cc1ccc(O)cc1`, the molecule was classed as inactive. The term AC50 denotes the midpoint of the concentration-response curve, whichever way the signal moves. `C=CC(=O)OCC(F)(F)C(F)F`: the half-maximal activity concentration (AC50) was 76 µM (active). As for `O=C(O)C(F)(OC(F)(F)C(F)(F)C(F)(F)F)C(F)(F)F` (configuration not stated), the outcome was inactive. The same measure, in the same setting: the entry for `O=P(OCC(Br)CBr)(OCC(Br)CBr)OCC(Br)CBr` (configuration not stated) is “inactive”. Same read-out and setting: under `CC(O)C#N` (configuration not stated) stands “inactive”; under `O=NN1CCCC1`, “inactive”; under `N#Cc1cc([N+](=O)[O-])ccc1N`, “inactive”. `Cc1cc(C)c(C(=O)P(=O)(c2ccccc2)c2ccccc2)c(C)c1`: the molecule was called inactive. `O=c1ssc(Cl)c1Cl`: the AC50 was 45 µM (active). Turning to `CCOC(=O)c1ccccc1C(=O)OCC`, the result was inactive.

`CCOP(=S)(OCC)SCSc1ccc(Cl)cc1`: the outcome was inactive. Same read-out and setting: the entry for `OCC(F)(F)OC(F)(F)C(F)(F)OC(F)(F)C(F)(F)OC(F)(F)CO` is “inactive”; for `COC(N)=O` it is “inactive”. `COP(N)(=S)OC`: the molecule was called inactive. Still for that read-out and setting: the entry for `FC(F)(F)C(F)(C(F)(F)F)C(F)(F)C(F)(F)CC1CO1` (configuration not stated) is “inactive”; for `C/C(=N\NC(=O)Nc1cc(F)cc(F)c1)c1ncccc1C(=O)O` it is “inactive”. As for `COCCOCCO`, the molecule was called inactive. Same read-out and setting: the entry for `O=C(CBr)OCc1ccccc1` is “inactive”.

As to `Clc1ccc(Oc2ccccc2)cc1`, the call was inactive. Consider `CCCCC(CC)COC(=O)c1c(Br)c(Br)c(Br)c(Br)c1C(=O)OCC(CC)CCCC` (configuration not stated), for which the molecule was classed as inactive. Still for that read-out and setting: under `Oc1ccc(I)cc1` stands “inactive”; under `NNC(N)=S`, “inactive”; under `CC(C)CBr`, “inactive”. As for `CC1=C(C(=O)Nc2ccccc2)S(=O)(=O)CCO1`, the AC50 was 122 µM (active). Take `C=CC(=O)OCC(CC)(COC(=O)C=C)COC(=O)C=C`: the AC50 was 5.65 µM (active).
